The results in this text go back to PubChem BioAssay.

The structures appear in SMILES notation. A number with no mark means an inactive call. Activity calls are given as the source filed them. Rule as the data show it: active = fold change permeability below about 0.7 or above about 1.3; inactive = in between.

A short description of this assay: compounds altering in vitro BBB leakiness – cell-based, FITC-avidin fluorescence, HTS, primary screen (AID 1963498). Also: test concentration not given here. The note with it: brain endothelial barrier, actives lie on both sides.
On to `CC1CNc2c(cccc2S(=O)(=O)N[C@@H](CCCN=C(N)N)C(=O)N2CC[C@@H](C)C[C@@H]2C(=O)O)C1` (stereo partly specified), for which the fold change permeability was 0.9.
The value for `NC(CCCP(=O)(O)O)C(=O)O` (stereo unspecified) was 0.9; that for `O=C(Nc1ccccc1C(=O)NC1CCCCNC1=O)c1cc2ccccc2s1` (stereo unspecified) was 1.9 (active); that for `O=C1CCCC(=O)C1C(=O)c1ccc(C(F)(F)F)cc1[N+](=O)[O-]` was 0.9.
Regarding `C[n+]1cccc(C(N)=O)c1`, the fold change permeability is 0.9.
`CNC(=O)c1c(F)cccc1Nc1nc(Nc2cc3c(cc2OC)CCN3C(=O)CN(C)C)nc2[nH]ccc12`: the fold change permeability was 1.6 (active).
Turning to `COc1cc(N2CCN(C)CC2)ccc1Nc1nccc(-c2cn(C)c3cnccc23)n1`, the fold change permeability is 1.2.
As for `COc1cc(/C=C(\C#N)C(=O)Nc2nnc(C(F)(F)F)s2)ccc1OCc1ccc(C(F)(F)F)cc1C(F)(F)F`, the fold change permeability was 1.5 (active).
For the compound `O=C(/C=C/c1ccc(O)c(O)c1)OCCc1ccccc1`, the fold change permeability was 1.
Consider `CC1(C)OC(=O)C(c2cccc(F)c2)=C1c1ccc(S(C)(=O)=O)cc1`, for which the fold change permeability is 0.9.
Regarding `COc1cc2c(cc1OC)C1CC(=O)C(CC(C)C)CN1CC2` (stereo unspecified), the fold change permeability was 0.7 (active).
In the case of `CCOC(=O)C(C)(C)Oc1ccc(Cl)cc1`, the fold change permeability was 0.9.
`Fc1ccc(CN(C2=NCCN2)c2c(Cl)cccc2Cl)cc1`: the fold change permeability was 1.1.
As for `CCN(CC)CCNC(=O)c1cc(Cl)c(N)cc1OC`, the figure is 0.9.
Regarding `O=c1[nH]c2ccccc2n1CCN1CCN(c2cccc(C(F)(F)F)c2)CC1`, the fold change permeability is 1.5 (active).
The value for `Cc1ccc(S(=O)(=O)Nc2ccccc2N2CCCCC2)s1` was 1.
